Data taken from PMC4336329 (PLoS ONE, 2015).
Screen size: about 310,000 compounds; about 14,000 (4.5%) showed an effect of 50% or more. The effect is printed as a negative number. Shown is part of a subset that was picked to be rich in strong results.

Each molecule was assayed against human ether-à-go-go-related gene (hERG) potassium channel (human, UniProt Q12809) (assay: primary screen, population patch clamp on CHO cells stably expressing hERG; higher = less effect of the substance).
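Note: peak tail current of the secondary pulse compared with the same well before compound.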

human ether-à-go-go-related gene (hERG) potassium channel, sequence (Q12809 whole entry, looked up): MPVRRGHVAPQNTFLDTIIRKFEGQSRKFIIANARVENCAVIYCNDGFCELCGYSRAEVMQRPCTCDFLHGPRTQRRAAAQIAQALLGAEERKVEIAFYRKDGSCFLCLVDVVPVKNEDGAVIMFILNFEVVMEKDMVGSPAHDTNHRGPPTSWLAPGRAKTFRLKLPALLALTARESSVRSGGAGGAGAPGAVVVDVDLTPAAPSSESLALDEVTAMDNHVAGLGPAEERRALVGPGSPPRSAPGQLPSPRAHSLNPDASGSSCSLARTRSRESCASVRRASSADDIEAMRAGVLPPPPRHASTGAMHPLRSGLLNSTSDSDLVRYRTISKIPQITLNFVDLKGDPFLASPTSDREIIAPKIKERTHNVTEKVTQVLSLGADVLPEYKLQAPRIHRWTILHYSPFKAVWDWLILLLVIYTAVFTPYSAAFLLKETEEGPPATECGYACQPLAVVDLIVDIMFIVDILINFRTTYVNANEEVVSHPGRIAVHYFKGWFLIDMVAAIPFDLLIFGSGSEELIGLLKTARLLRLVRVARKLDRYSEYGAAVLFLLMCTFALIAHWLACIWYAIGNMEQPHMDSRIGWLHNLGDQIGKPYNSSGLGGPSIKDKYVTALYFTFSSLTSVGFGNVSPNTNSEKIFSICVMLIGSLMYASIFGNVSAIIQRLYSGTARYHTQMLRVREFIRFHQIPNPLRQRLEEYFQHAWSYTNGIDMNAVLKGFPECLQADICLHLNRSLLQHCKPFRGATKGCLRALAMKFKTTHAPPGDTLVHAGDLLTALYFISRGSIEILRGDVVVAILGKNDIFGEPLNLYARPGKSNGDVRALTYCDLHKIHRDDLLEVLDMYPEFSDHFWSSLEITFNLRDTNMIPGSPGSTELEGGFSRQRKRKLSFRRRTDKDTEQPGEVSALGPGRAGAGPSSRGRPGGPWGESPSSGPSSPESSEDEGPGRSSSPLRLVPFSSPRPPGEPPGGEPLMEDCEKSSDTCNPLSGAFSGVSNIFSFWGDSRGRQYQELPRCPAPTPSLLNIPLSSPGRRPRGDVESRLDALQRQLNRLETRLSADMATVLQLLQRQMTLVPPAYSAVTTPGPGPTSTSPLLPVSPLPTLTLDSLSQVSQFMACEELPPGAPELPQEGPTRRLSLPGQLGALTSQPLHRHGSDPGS

Structure (SMILES) | hERG current change (%, negative = inhibition) at 10uM [%]
O=[N+]([O-])c1cc(CN2CCC(O)CC2)ccc1Cl | 9.08
NC(=O)c1ccccc1N=Cc1cccnc1 | -21
O=C(NN=C1CCN(Cc2ccccc2)CC1)c1ccccc1 | 7.78
Cc1sc(NC(=O)Cn2[nH]c(=O)c3ccccc3c2=O)nc1-c1ccccc1 | 11.6
CCN(CCNC(=O)CC1Oc2ccccc2NC1=O)c1ccccc1 (stereo not shown) | 9.82
Cc1ccc2c(CN3CCOCC3)cc(=O)oc2c1C | 0.23
O=C(CN1CCCC1)Nc1c(C(=O)C2CC2)oc2ccccc12 | -9.92
O=C(N/N=C/c1cccs1)C1CC(=O)N(c2ccccc2)C1 (stereo not shown) | -8.24
CCOC(=O)[C@@H]1[C@H]2COc3cc(OC)ccc3[C@@H]2N2C(=O)N(c3cccc(C)c3)C(=O)[C@@]12C | -5.14
O=C(COC(=O)c1cccc(S(=O)(=O)NCc2ccccc2)c1)NCC1CCCO1 (stereo not shown) | 3.36
CCN(c1ccccc1)S(=O)(=O)c1cccc(C(=O)NCC(c2cccs2)N(C)C)c1 (stereo not shown) | -48.6
CC(Sc1ccc([N+](=O)[O-])cn1)C(=O)Nc1nccs1 (stereo not shown) | -5.58
COc1ccc(N2C(=O)C3CCCN3C2c2cc(OC)c(OC)cc2OC)cc1 (stereo not shown) | -4.23
CCOC(=O)C1(CCc2ccccc2)CCN(Cc2ccn[nH]2)CC1 | -72.5
N#Cc1ccc(Oc2ccc(S(=O)(=O)N3CCCC3)cn2)cc1 | -35.8
Fc1ccc(C2c3[nH]c4ccccc4c3CCN2Cc2ccoc2)cc1 (stereo not shown) | -26.8
Cc1ccc(NC(=O)CCSc2nnc(C)o2)cc1 | 2.48
O=C1C=C(N2CCN(C(=O)c3ccccc3)CC2)C2(CCCCC2)O1 | -10.3
N#Cc1c(Cl)nsc1NCCN1CCOCC1 | 15.4
O=[N+]([O-])c1cccc(S(=O)(=O)NCc2ccncc2)c1 | 19.4
Cc1ccccc1NC(=O)c1cccc(Cn2cc(Br)c([N+](=O)[O-])n2)c1 | -3.63
Cc1ccc(-n2cc(CNCCCn3ccnc3C)c(-c3ccc(F)cc3)n2)cc1 | -71.7
Cc1nn(CC(=O)NCCCN2CC(C)CC(C)C2)c(=O)c2cccn12 (stereo not shown) | 12.9
COc1cccc(C(=O)Nc2cc(NC(=O)c3cccs3)ccc2C)c1OC | -14
CCOC(=O)N1CCN(Cc2nc(-c3ccccc3)no2)CC1 | 2
Cc1cc(C)n(-c2ccc(C(=O)OCC(=O)Nc3ccc([N+](=O)[O-])cc3)cc2)n1 | -10.6
CCOC(=O)c1cn(CC(=O)Nc2ccc(OC)cc2OC)nn1 | 9.07
CCOC(=O)c1c(CSc2ccccc2)n(C)c2cc(Br)c(OCC(O)CNC(CO)(CO)CO)cc12 (stereo not shown) | 2.71

Structure (SMILES) | hERG current change (%, negative = inhibition) at 10uM [%]
CN1CCN(CCC(=O)N2c3ccccc3Sc3ccc(Cl)cc32)CC1 | -48.9
Oc1ccc(CN2CCc3ccccc3C2)c2cccnc12 | -48.8
CCOCCCNCc1ccc(OCc2ccccc2C)c(OC)c1.Cl | -24.4
O=C(NCCc1c[nH]c2ccccc12)/C(=C\c1cccnc1)NC(=O)c1ccco1 | -65.1
S=C(NCCc1ccccc1)N1CCN(C23CC4CC(CC(C4)C2)C3)CC1 | -75.2
O=C(OCC#Cc1c(COC(=O)c2ccccc2)nnn1Cc1ccccc1)c1ccccc1 | 5.67
COc1ccccc1NC(=O)NNC(=O)C(C)Oc1ccc2ccccc2c1 (stereo not shown) | 9.36
CCCC(=O)c1ccc(N2CCCC2)c(F)c1 | 6.96
O=C(CN1CCCCC1)N/N=C/c1ccc(Cl)cc1 | -66.9
O=C(/C=C/c1ccc(OC(F)F)cc1)Nc1cccc(S(=O)(=O)N2CCOCC2)c1 | 14.2
Clc1ncnc2scc(-c3ccc(Br)cc3)c12 | 7.97
COc1ccccc1CC(=O)Nc1ccc(S(=O)(=O)N2CC(C)CC(C)C2)cc1 (stereo not shown) | -7.25
Cc1cc(=O)[nH]c(Nc2cccc(Br)c2)n1 | 12.4
Fc1ccc(C(c2nnnn2C2CCCC2)N(Cc2ccco2)CC2CCCO2)cc1 (stereo not shown) | -28
CN(C)CCCN(C(=O)c1ccc(C(=O)c2ccccc2)cc1)c1nc2ccc(F)cc2s1 | -74.9
COc1ccc(CCC(=O)Nc2cccc(Cl)c2)cc1 | -1.25
Oc1ccc(C(=S)N2CCN(Cc3ccccc3)CC2)cc1 | -5.46
COc1cc([N+](=O)[O-])ccc1NC(=O)NCc1ccco1 | 10.9
COC(=O)c1ccc(NC(=O)C2CCCN2S(=O)(=O)c2ccc(OC)cc2)cc1 (stereo not shown) | -16.8
CC(O)CNc1cnccn1 (stereo not shown) | 8.76
Cc1ccc(SCC(=O)Nc2ccc(N3CCN(C)CC3)c(F)c2)cc1 | -64.4
CCCCCc1cc(=O)oc2c(C(CCN3CCCC3)c3ccc(N(C)C)cc3)c(OC)cc(OC)c12 (stereo not shown) | -57.5
Cc1ccc2nc(N3CCN(C)CC3)c(C#N)cc2c1 | -42.3
COc1ccc(Nc2nc(NCCCN3CCOCC3)nc(N)c2[N+](=O)[O-])cc1 | -22
COCCNCC(=O)NC12CC3CC(CC(C3)C1)C2 | 8.91
O=C(Nc1c(C(=O)N2CCC(N3CCCCC3)CC2)oc2ccccc12)c1ccc(F)cc1 | -65.8
CN=c1scc(C)n1/N=C/c1cc(Br)c(O)c(OC)c1 | 15.8
